Sampled rows, rich in hits. Any-hit rate of the full collection: about 3.3%.
HGIII-sPLA2 inh – human group III sPLA2 inhibitors, primary screen, biochemical, QFRET, BODIPY PC-A2 liposome substrate | inhibition, % at 12.2 µM | 370,000 tested, 0.56% active | AID 743126, 2013 | QFRET BODIPY PC-A2 liposome hydrolysis, fluorescence | Group 3 secretory phospholipase A2 (Homo sapiens), Q9NZ20;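 active means inhibition above mean plus 3 SD of compounds lying within the high and low control bounds, cut at about 19% in these data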;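 further: 0% = median of test compound wells and 100% = no enzyme DMSO wells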
Target sequence (Q9NZ20 whole entry, looked up): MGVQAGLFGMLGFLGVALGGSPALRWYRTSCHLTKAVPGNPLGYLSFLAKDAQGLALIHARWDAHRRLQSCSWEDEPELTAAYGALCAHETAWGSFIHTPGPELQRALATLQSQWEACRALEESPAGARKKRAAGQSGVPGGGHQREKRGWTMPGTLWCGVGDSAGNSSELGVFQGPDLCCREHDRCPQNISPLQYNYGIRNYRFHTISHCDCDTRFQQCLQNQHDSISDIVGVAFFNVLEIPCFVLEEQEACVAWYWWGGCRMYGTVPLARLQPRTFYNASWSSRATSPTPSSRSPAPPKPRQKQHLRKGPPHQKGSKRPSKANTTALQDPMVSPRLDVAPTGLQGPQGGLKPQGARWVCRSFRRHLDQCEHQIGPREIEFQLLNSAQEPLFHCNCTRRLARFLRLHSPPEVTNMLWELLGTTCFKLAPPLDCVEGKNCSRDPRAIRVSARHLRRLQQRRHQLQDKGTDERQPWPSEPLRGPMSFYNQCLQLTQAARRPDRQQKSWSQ
UBC9 SUMO inh – inhibitors of in vitro SUMOylation cascade, primary screen, biochemical, HTRF, uHTS. inhibition, % at 35 µM. SUMO-conjugating enzyme UBC9 (Homo sapiens), P63279. 290,000 tested, 0.36% active. HTRF SUMOylation assay, SAE1/SAE2 + UBC9; in the data active means inhibition above about 50%, passing the limit was not always enough
GRIN3A LBD mod – binders of NR3A ligand-binding domain, primary screen, biophysical, differential scanning fluorimetry, uHTS; NR3A LBD differential scanning fluorimetry, Tm shift; 0% = protein alone, 100% = glycine-bound protein; Tm shift relative to glycine control, % at 25 µM; 340,000 tested, 2.5% active; AID 1259313, 2017;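 active means melting temperature shift of at least 10% of the positive control shift, at one fixed dose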
UBC13 inh – UBC13 polyubiquitin chain formation inhibitors, primary screen, biochemical, TR-FRET, uHTS; inhibition, % at 20 µM; 330,000 tested, 0.47% active; AID 485273, 2010; in the data active means inhibition above about 45%, passing the limit was not always enough
* hit, by the source's call; · = no result shown.

SMILES	HGIII-sPLA2 inh	UBC9 SUMO inh	GRIN3A LBD mod	UBC13 inh
O=C(Nc1ccc(Cl)cn1)c1ccc(-c2cc(Cl)ccc2Cl)o1	18	4	16*	8
Cc1cc(=O)n2[nH]c(-c3ccsc3-n3c(C)ccc3C)cc2n1	-9	65*	0	12
COc1ccc(S(=O)(=O)N(C)C[C@H]2Oc3ccc(NC(=O)Nc4ccc(C(F)(F)F)cc4)cc3C(=O)N([C@H](C)CO)C[C@@H]2C)cc1	-42	·	22*	-17
O=C(CSc1nnc(-c2ccccn2)n1-c1ccccc1)Nc1ccccc1-c1ccccc1	6	·	·	·
S=C(NCCC(c1ccccc1)c1ccccc1)Nc1cccc(Cl)c1	-20	1	16*	-2
C=CCN1C(=O)[C@@H](CC(=O)NCCCC)[C@]2(C(=O)OCC)CCCCC/C=C/12	-4	·	·	·
CCCCc1ccc2nc(NC(=O)c3ccco3)sc2c1	-43	·	·	·
COc1ccc(OC)c(S(=O)(=O)N(CC(=O)NC2CCC(C)CC2)c2cc(C)cc(C)c2)c1 (configuration not stated)	5	·	·	·
CCCCn1c(NS(=O)(=O)c2ccccc2)c(S(=O)(=O)c2ccc(C)cc2)c2nc3ccccc3nc21	27*	·	1	·
Cc1ccc(O)c(NC(=S)NC(=O)CC(C)C)c1	8	0	1	-2
Cc1ccc(NC(=O)C2=CC=CN3CCS(=O)(=O)N=C23)cc1	-5	·	2	4
Cc1noc(/C=C/N(C)C)c1S(=O)(=O)N1CCN(c2ccc(F)cc2)CC1	12	8	0	-10
C=C(C)C1CC=C(C)C(=NNC(=O)c2ccncc2)C1 (configuration not stated)	5	·	11*	·
CCOc1ccccc1C(=O)Nc1ccsc1C(=O)OC	-1	-21	14*	·
CC(=O)c1ccc(NC(=O)Nc2ccc3c(c2)nc(C)n3C)cc1	3	2	5	17
Cc1ccc(-c2nnc3ccc(SCC(=O)N4CCCc5ccccc54)nn23)cc1	2	5	18*	2
CCC(CO)Nc1cccc2c1S(=O)(=O)N(Cc1cn(Cc3ccc(C(F)(F)F)cc3)nn1)Cc1ccccc1O2 (configuration not stated)	-6	·	·	·
Cc1ccc(-c2nc(NCCCN(C)C)c3ccccc3n2)cc1	-19	·	·	·
CCN(CC)S(=O)(=O)c1ccc2[nH]c(=O)cc(C(=O)NCC3CCCO3)c2c1 (configuration not stated)	-6	·	17*	-4
COC(=O)c1ccc(NC(=O)Nc2ccc3c(c2)nc(C)n3C)cc1	-3	6	25*	-1
COc1ccc(CCNC(=O)c2cc(S(=O)(=O)N3CCCCC3)ccc2Cl)cc1	9	·	15*	-9
O=C(NCCc1ccccc1)OCc1cn(-c2ccc(Cl)cc2)nn1	5	·	·	·
COC(=O)[C@]12C[C@H](CC(=O)N3CCSCC3)C(=O)N(Cc3cccc4ccccc34)C1=C[C@H](C(C)C)O[C@@H]2C1CC1	-4	·	·	·
CCN(CC)C1=N/C(=C\c2ccc(OC)cc2)C(=O)N1c1ccccc1	8	10	12*	-2
O=C(Nc1nc2ccccc2s1)c1ccc(Cl)s1	-3	6	21*	13
SMILES	HGIII-sPLA2 inh	UBC9 SUMO inh	GRIN3A LBD mod	UBC13 inh
COC(=O)c1cccc(NC(=O)/C=C/c2ccc3c(c2)OCO3)c1	-14	4	16*	-14
CCn1c(Cc2cccs2)nnc1SCC(=O)c1ccc(Cl)cc1	-51	·	·	·
COc1ccc(-c2ccc([C@H]3[C@H]4C=CC[C@@H](C)[C@@H]4C(=O)N3Cc3ccccc3)c(F)c2)cc1OC	-9	-7	-1	-2
NS(=O)(=O)c1cccc(NC(=O)c2ccccc2NS(=O)(=O)c2ccc(F)cc2)c1	-29	-10	5	10
O=c1cc(-c2ccccc2)oc2cc(O)ccc12	-14	·	-2	·
Nc1cc2c(cc1Cl)-c1ccc(Cl)cc1C2	8	·	30*	·
COc1ccc(CN2CCC(CNC(=O)NCc3ccccc3)CC2)cc1	1	·	·	·
COC(=O)c1sccc1NC(=O)c1cccnc1	10	16	669*	8
C=CCn1c(SCc2cccc(C(F)(F)F)c2)nnc1-c1ccc(OC)cc1	-7	·	·	·
CC(=O)Nc1ccc(Nc2nccc(C)n2)cc1	4	·	·	·
COc1cc(SC)ccc1C(=O)Nc1ccc2c(c1)OCCO2	6	3	14*	-4
COc1ccc(S(=O)(=O)N2CCCC2CNC(=O)C(=O)Nc2ccc(F)cc2)cc1 (configuration not stated)	-6	·	11*	-3
COc1ccc(C2Nc3ccccc3C(=O)N2c2ccccc2)cc1COc1ccccn1 (configuration not stated)	1	20	-1	7
Brc1ccc(-c2nn3c(-c4ccccc4)nnc3s2)cc1	-2	·	·	·
CCOc1ccc2nc(N3C(=O)CNC3=S)sc2c1	0	15	17*	-10
CC(C)CN1C(=O)c2ccc(NC(=O)c3cccs3)cc2C1=O	-7	18	3	2
O=C(N/N=C/c1ccc(O)cc1)NC12CC3CC(CC(C3)C1)C2	-31	-12	10*	7
Cc1[nH]n(-c2ccc(Br)cc2)c(=O)c1C=Nc1ccc(S(=O)(=O)Nc2nccs2)cc1	-9	20	27*	-19
CCCC1CCC2(CCC(=O)N2CCO)CC1 (configuration not stated)	7	·	·	·
Cc1ccc(NC2=Nc3ccccc3N3C2=Nc2c(c(C)nn2-c2ccccc2)C3c2ccc(O)c(O)c2)cc1 (configuration not stated)	-27	16	15*	·
Cc1cccc(NC(=O)c2c(O)c3ccccc3[nH]c2=O)c1	7	11	2	5
O=C(Nc1ccccc1)c1ccc(Nc2c([N+](=O)[O-])cc([N+](=O)[O-])c3ccccc23)cc1	7	6	11*	-78
COc1ccc(C(=O)OCCN2CCN(C3CN(Cc4cn(Cc5ccccc5C(F)(F)F)nn4)S(=O)(=O)C3)CC2)cc1OC (configuration not stated)	0	·	·	·
Cc1cc(NC(c2ccc(Cl)cc2)c2ccc3cccnc3c2O)no1 (configuration not stated)	35*	-98	-3	-11
COC(=O)[C@]12C[C@H](CC(=O)N3CCCCC3)C(=O)N(Cc3ccc(Cl)cc3Cl)C1=C[C@H](C1CCCC1)O[C@@H]2C	-2	·	·	·
COc1ccc2nc(SCC(=O)Nc3ccccc3)[nH]c2c1	-14	-6	17*	0
CCc1cc2c(=O)[nH]c(Cc3ccc(OC)cc3)nc2s1	-5	10	1	15
CC(=O)c1ccc(NC(=S)NCCc2cccc(Cl)c2)cc1	-19	-15	26*	26
Cc1c(C(=S)Nc2ccccc2)cnn1-c1ccccc1	0	-7	15*	2

Screens: PubChem BioAssay, several laboratories
